Unmarked numbers belong to inactive results.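 How the source made its calls: active = MAPPIT score above the 99th percentile of random reference set scores in the same batch; inactive = at or below it.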
Experiments:
Test in all cases: MAPPIT interaction score (arbitrary units); higher = stronger binary interaction signal, active = hit call of the paper
CG4853 = details: MAPPIT configuration: N-N; pair source set: Curagen_low_conf
CG4860 = details: MAPPIT configuration: N-N; pair source set: Curagen_high_conf
CG46280 = details: MAPPIT configuration: N-C; pair source set: screen_4
CG4360 = details: MAPPIT configuration: N-N; pair source set: Curagen_low_conf
CG4707 = details: MAPPIT configuration: N-N; pair source set: Curagen_high_conf
CG4617 = details: MAPPIT configuration: N-N; pair source set: Curagen_high_conf
CG5062 = details: MAPPIT configuration: N-N; pair source set: Curagen_low_conf
slmo = details: MAPPIT configuration: N-N; pair source set: Curagen_high_conf
CG4325 = details: MAPPIT configuration: N-N; pair source set: DPIM
CG4884 = details: MAPPIT configuration: N-N; pair source set: Finley_Y2H
CG44837 = details: MAPPIT configuration: N-N; pair source set: Curagen_low_conf
CG4511 = details: MAPPIT configuration: N-C; pair source set: screen_3
CG4789 = details: MAPPIT configuration: N-N; pair source set: Lit-BS-16
PVRAP = details: MAPPIT configuration: N-N; pair source set: Lit-BS-16
CG43325 = details: MAPPIT configuration: N-C; pair source set: screen_4
caup = details: MAPPIT configuration: N-N; pair source set: screen_1
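Further: HEK293T cells with Epo stimulation, STAT-responsive firefly luciferase reporter, fold induction versus unstimulated cells divided by the larger fold induction of two negative controls lacking either bait or prey.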

B1: Rtca (protein)
chain: MDAEKMLEIDGSYLEGGGQALRNALSLSCILGKPVRVVKIRASRPSPGLSHQHLHGLNLLRDITNADVVGNYLLSSTVEFTPRTILDNTYRVETHTAASITLIYQMALPVLLFAGRPSRLIVSGGTNVDFAPPVEYMQEVLLPNLKHFGVSFDLKVQRYGFYPRGQGRCQLDVQPVTKLNSGKLVAFGRIKSVSGVAYCAGRLPVNIAIDMQQTAQREIHRLWPSQQCSIEPIKHSRQKAFHNGAGILMTVNTTSDVVLGASALGKKRIDGHVLGSEASCQLGDYMRKQVCVDDYMQDQLIIYMALAVGRSTMRTGKLTNHTRTAINVAEQMTGVKFDVAMEPGGQMLVSCKGLGHVNKLI
CG4853
  MAPPIT interaction score: 1.6

B2: Ndg (protein)
chain: MPTFGSKLLACLLLSSVILVSGQFEHYLDSLRASELYEFEDGSLGSIHLLPKGDSETIVLQLEQPIHFYGEQYEQLYINTNGILTFNSEFPEYLNQPFPLEYASIAAFYSNVDTSFSDEGTSISLFESKEQSILDRASSLVRYAFSSQSEFEARQVIVATWRNVGYFDSKTDRLNTFQVALIANEQSTFVQFIYPDGGLNWLQGETAGLGLPDIRAQAGFVAEDGRFYTLNGSGSENARFLSESTNLGVPGVWLFEVAPIENEQNVRSPDNAESLTESPALALSCQAHAHQCHEKAECHDKAEGYCCVCGSGFYGNGKSCLANDQPIRVTGTLTGELNKQPVSEEAKLQSYVVTSEGRTYTTINPLTPELGAQLRLVLPLLTTVPWLFAKSVGGVANGYQLTGGVYTHVSRLQFDSGENLHVNQTFEGLNYWDQLSVKIEIYGEVPAVAADAVLILPDYVEEYTFERPGELKSVQVLNINITEEQRVLGLQVEQRILYRSCLRDDEADPSATKVLQKISKVALDYVERDQALRIGAMSKVGVTPESNACNDGTADCVENSVCVPYEDTYRCDCYHGFAAQLDERGVEVCLDIDECATGSHVCDENAVCDNTEGGFNCYCTEGFEGNGYRCLSNSTADNIEYPPAVEGQAEPTSEPSPNPSPYPDQGQDQEREREDDQYPQPNPYPYPEEQIPQHPDECYRCSKDADCYQGRCTCHEGFDGDGYTCTNICGHGEVWENGRCEPLLLERHDVDPLCDALGECRCPYGYELSEDSQRCTYVQEFDGERNADLIPCDVDENCHINATCNWYGQELRHICTCQPGFRGDGYNCDPISDDSCAIRPDICDVHADCVYEEHLGKSECQCQAGYTGNGFNCQLAAECQSAEHCGENAFCDDGVCRCQADFERDVSDRCVPAGRCGSVFCGSNAICKWDSAEGVQYCDCLDGYQGDALTGCTSKPLSCHVLNNCGIHATCEPTEDPANYECQCIAGFKGDGYVCIEEQNCLNNPTLCDMNAQCRSTNSGLVCVCNQGFFGNGSLCQERQHQDSDFLIVSQGVMIARVPLNGRNVRPISVAQMAIGLDKDCVEGRVYWGDISTKKIVSTKYDGTDLRPFITTDIESPEGIAIDVISRRLYWADSAKDTIEVASLDDPSLRAVIINKQLVNPRGIAVDPYREKLFWSDWDRESPKIEMSNLDGTGRELLLGKDDVTLPNSLVVLENSGEVCYADAGTKKVECIEPQNRQIRTISNELSYPFGITFTHDQFYWTDWTTKKVEIVDSLGARQTPIQPPFFGSHKMYGMTVVEQHCPQYQSPCQISNGGCTDSRLCLVNRQAPSGKSCKCTSASTGCTVLAPGY
CG4860
  MAPPIT interaction score: -0.238

B3: Tm2 (protein)
chain: MDAIKKKMQAMKLEKDNAIDKADTCENQAKDANSRADKLNEEVRDLEKKFVQVEIDLVTAKEQLEKANTELEEKEKLLTATESEVATQNRKVQQIEEDLEKSEERSTTAQQKLLEATQSADENNRMCKVLENRSQQDEERMDQLTNQLKEARMLAEDADTKSDEVSRKLAFVEDELEVAEDRVRSGESKIMELEEELKVVGNSLKSLEVSEEKANQRVEEFKREMKTLSIKLKEAEQRAEHAEKQVKRLQKEVDRLEDRLFNEKEKYKAICDDLDQTFAELTGY
CG46280
  MAPPIT interaction score: 1.5

B4: Paris (protein)
chain: MAEICRVCMDISGKLVNIFDARRRTRVSIAEMIAQCTGFEVKRGDLFSEMICPQCYEDVKSAYGIRQTCEESHQFYCRVRDEGIEDALCALLEEEDWEISEDEDARIDSASAADDDGKSDSKKVAFECRECHKKYQRKGTFLRHMRTHMDGQSFPCPYCKRNFRLRVTLKAHMKTHNAAKPYECSHCAKTFAQQSTLQSHERTHTGERPFKCSQCSKTFIKSSDLRRHIRTHGSERPFKCSKCTKTFTRKFHLDNHFRSHTGERPFKCSHCPKAFAMKQHLKQHSRLHLPDRPFRCSHCPKTFRLSSTLKEHKLVHNAERTFKCPHCASFYKQRKTLARHILEIHK
CG4360
  MAPPIT interaction score: 0.0302

B5: Prosalpha7 (protein)
chain: MSTIGTGYDLSASQFSPDGRVFQIDYASKAVEKSGTVIGIRGKDAVVLAVEKIITSKLYEPDAGGRIFTIEKNIGMAVAGLVADGNFVADIARQEAANYRQQFEQAIPLKHLCHRVAGYVHAYTLYSAVRPFGLSIILASWDEVEGPQLYKIEPSGSSFGYFACASGKAKQLAKTEMEKLKMDMRTDELVESAGEIIYKVHDELKDKDFRFEMGLVGRVTGGLHLINPSELTEKARKAGDAANKDEDSDNETH
CG4707
  MAPPIT interaction score: -0.137

B6: TfIIA-L (protein)
chain: MALCQTSVLKVYHAVIEDVITNVRDAFLDEGVDEQVLQEMKQVWRNKLLASKAVELSPDSGDGSHPPPIVANNPKSHKAANAKAKKAAAATAVTSHQHIGGNSSMSSLVGLKSSAGMAAGSGIRNGLVPIKQEVNSQNPPPLHPTSAASMMQKQQQAASSGQGSIPIVATLDPNRIMPVNITLPSPAGSASSESRVLTIQVPASALQENQLTQILTAHLISSIMSLPTTLASSVLQQHVNAALSSANHQKTLAAAKQLDGALDSSDEDESEESDDNIDNDDDDDLDKDDDEDAEHEDAAEEEPLNSEDDVTDEDSAEMFDTDNVIVCQYDKITRSRNKWKFYLKDGIMNMRGKDYVFQKSNGDAEW
CG4617
  MAPPIT interaction score: -0.0193

B7: IntS10 (protein)
chain: MPSQEENELYMVKEAQRLRKSDPCAAMAWIITAKTLYPNAFNLQYEAYLLERDAQNYEEAAKCFSAIATNFQNQHTELWQEINSLTNALRNENETTPEHEFYVKMYKHLTPEVQHNIFMHTINHSADNLERIYIYILMFNKFPKSAITQAPRLLEMLAEGMKTEPDLYQRILVEEVLPMIQNKPPELSPNLACRLYTSSLEFYLRQIMDESDTADAWKNIFKVLMICGQMMGWEPFLPFSKHVNQNVYWEKLVDILSGSPAGSSQVLFYATTLFIYSLHGYIRNCKLRIEDADVTHVLVEGFMEWSPEGDGSEVPSMEPPKFSLTTAISPELSKAFLHAAQCWQLLNTDQFQRDFSQLMLALPLAPWISRFLFDLAIYFGHRDEANKLMADMTTQSSLVQSLQILSLNLMQGSMTLQGFQCILKILSELPTTQGQLLENMSLKGHRHMVFLPLTRSALVQYCVGAIISRLSRKVFEPNVPDRLLGDILVLQQLNLLNDVLLTQQIFNLIKQRKSFNLRTLSTYIINIDLLEELSHIWNSQQEDNFELTSSPNSSGTPTATTVAGGSQSRRIGTRGADKGARDEFRAITRQQIARCNENVITLLANFINQEHLMLAQHIFGISQPVETIVIK
CG5062
  MAPPIT interaction score: -0.102
slmo
  MAPPIT interaction score: 1.15

B8: mfrn (protein)
chain: MNIDDYESLPTTSVGVNMTAGAIAGVLEHVVMYPLDSVKTRMQSLSPPTKNMNIVSTLRTMITREGLLRPIRGASAVVLGAGPAHSLYFAAYEMTKELTAKFTSVRNLNYVISGAVATLIHDAISSPTDVIKQRMQMYNSPYTSVVSCVRDIYKREGFKAFYRAYGTQLVMNLPYQTIHFTTYEFFQNKMNLERKYNPPVHMAAGAAAGACAAAVTTPLDVIKTLLNTQETGLTRGMIEASRKIYHMAGPLGFFRGTTARVLYSMPATAICWSTYEFFKFYLCGLDADQYKSSITGSSEPRKADYVLPRTTDEEQIDQEREAAKEKDTTATLHSAPTSVNASGAIKTVCELSTRPAGPTINLHTRHTDVKSPYERGFST
CG4325
  MAPPIT interaction score: -0.276

B9: nudE (protein)
chain: MESPPMFNSVEDECRYWKERSKQYHKEWTDVKQEYDEFVEQSREMEIEMDATLDQKQSIIKDLTAKLTMFERENESLKLKLESHGIDMSNMEKQLETVKKDRDTMKVYLRQLEQKNDDLERAHRILNESIENFEKMLDQAYEKNALLELEVDEKGLLQEKLQRLMDETRDLKQELNVKSRFTPVVNGTSVPTANDTNTVNSSMNSSASLPNGIVANGELVKHDNAVATRATSVSVNALNGSLVNRNEYNQQHSLKSDGDETEDVPREWSANAAATPLLPAIHTSGAGRTALLLAGCRVVWILQFSVIHKPQIRNPIT
CG4884
  MAPPIT interaction score: 0.246

B10: RhoGAP92B (protein)
chain: MKRQFAKIKIAAENLSRSSKSDSKDSELEAIERQVDRYRDTIEKIVRKLPALSGGGGSGSGSSEEQDKRTKKNSHYKIAQALDESAKELPKDMPLQKVLANCGELEKTMAECIIESELETEAKVVRRLKNILDKEIQEISTLKRNVSRTLQEYTSLKRSHEAAIRLEEPAAKVNHIKSQQEECELKLEKERDAWAAQMLELIAKEDEIVSCIRDYVLNQRNYHERALQHVNASLARIQDTIQGTEKSRFGTSLKEHLTSTNREISYIVELCCCCLLEHGLEEEGLLRVGCASTKLRRMKHALEAQHVKTPLPLDYQDPHVIGSILKLYLRELPEPLLTYNLYKDFIRIAERHSEAERKTEIKAILTKLPKENYANLRYLTRFLSIVQQRSALNKMSSQNLAIVMSPNMLWPRIDKSSNAPADYIGQVNSSSAANIIVELLISQWDYFFIGEVEFYLTLQKQKLFVEGKSKSNSSNENLDRNDSEVMESPRYGTLRRQKANAPSPPTTNGNGIIMTTSQTSHRPHAKELFPQQTPEKQEKPAKPPLPNLPQFQSPAASQPTQTQLEPLPPPPVTPAKPVPMTRTQFFGLDNLPSPTADRKSTDSIGSFKLKPDVPQKPLLPKRPTVLGVGVPKADGKSDDEGGTTPTQATIDNGNGSVRFKTEHFLDKLRQENGETNGTREVSSTTKENNHNHDPPATAADQNQQQAQPQVTTPISPNSFQTPKRPTVPAPPPPTNWKSSD
CG44837
  MAPPIT interaction score: -0.0901

B11: Pka-R1 (protein)
chain: MSYMMAKTLEEQSLRECEHYIQTHGIQRVLKDCIVQLCVCRPENPVQFLRQYFQKLEREQVKLDASRQVISPDDCEDLSPMPQTAAPPVRRRGGISAEPVTEEDATNYVKKVVPKDYKTMNALSKAIAKNVLFAHLDESERSDIFDAMFPVNHIAGENIIQQGDEGDNFYVIDVGEVDVFVNSELVTTISEGGSFGELALIYGTPRAATVRAKTDVKLWGIDRDSYRRILMGSTIRKRKMYEEFLSRVSILESLDKWERLTVADSLETCSFDDGETIVKQGAAGDDFYIILEGCAVVLQQRSEGEDPAEVGRLGSSDYFGEIALLLDRPRAATVVARGPLKCVKLDRARFERVLGPCADILKRNITQYNSFVSLSV
CG4511
  MAPPIT interaction score: 5.21 (active)

B12: Jupiter (protein)
chain: MAAYAAFKHVELYNVGKAKKRVLRPPGGGSSDIFGSEMPQTPRNVKNRMASNIFAAEKDNGVKNNVRQGAHRFYFIGDAPRRGQKTVDSHSRLFGEPTRPITPGKNHMKSSIPFGQNTEAVAAQKLLTTNGHYNGKSGSVSSASSSVSSSTENLKMNSGSRSEGNPVTGEGYKVVANEYSQRQESSNGGTPVINKNRIPPGGYSSGLW
CG4789
  MAPPIT interaction score: 0.553
PVRAP
  MAPPIT interaction score: -1.6

B13: Mst84Db (protein)
chain: MCCGPLGFCGPCSPCGGPCGPCGPCGPCGSCCSPCGSCCAPCGPCGPCGPCCGGCGPCGPCGPCCGPCRPYCGC
CG43325
  MAPPIT interaction score: 1.12
caup
  MAPPIT interaction score: 0.0255

— the supplement of paper PMC10105736
